These results are taken from PubChem BioAssay (NCATS).

In assay [1] the target is Glutaminase kidney isoform, mitochondrial (Homo sapiens) (UniProt O94925). Description: qHTS for Inhibitors of Glutaminase (GLS): LOPAC Validation (AID 624146). Note: nearly all actives have a fitted effect of over 60% in size. Note: potency is the fitted concentration of half-maximal effect. In short, it runs like this: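 Assay buffer: 45 mM KH2PO4 pH 8.2, 0.02% Tween-20. hKGA acts on L-glutamine (1 mM solution added); product glutamate is reported by an oxidase/peroxidase Amplex Red coupling, with fluorescence taken at baseline and 30 min.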
Sequence of Glutaminase kidney isoform, mitochondrial (Homo sapiens) (O94925 whole entry, looked up, canonical isoform): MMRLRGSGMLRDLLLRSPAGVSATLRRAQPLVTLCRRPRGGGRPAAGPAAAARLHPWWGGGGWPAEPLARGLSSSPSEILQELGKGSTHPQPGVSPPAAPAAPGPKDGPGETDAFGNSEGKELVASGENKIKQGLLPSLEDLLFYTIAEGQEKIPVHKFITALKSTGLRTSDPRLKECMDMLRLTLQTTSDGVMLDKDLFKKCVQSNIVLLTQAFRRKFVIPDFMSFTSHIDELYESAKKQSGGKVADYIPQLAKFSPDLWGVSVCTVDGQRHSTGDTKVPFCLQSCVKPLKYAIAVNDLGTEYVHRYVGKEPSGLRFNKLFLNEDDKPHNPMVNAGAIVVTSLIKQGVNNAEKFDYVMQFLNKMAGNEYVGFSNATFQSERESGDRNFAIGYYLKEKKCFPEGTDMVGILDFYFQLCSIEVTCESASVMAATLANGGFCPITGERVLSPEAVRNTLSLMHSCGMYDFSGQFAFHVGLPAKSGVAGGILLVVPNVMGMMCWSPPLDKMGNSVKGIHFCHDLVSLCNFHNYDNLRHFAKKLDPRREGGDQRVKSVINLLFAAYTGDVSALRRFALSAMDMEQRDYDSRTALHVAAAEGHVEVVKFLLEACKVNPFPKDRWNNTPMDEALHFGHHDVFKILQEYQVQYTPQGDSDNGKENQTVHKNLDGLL
(Quantitative high-throughput screening tests each substance at several concentrations.)

Assay [2] is described as follows: qHTS of Trypanosoma Brucei Inhibitors: LOPAC Validation (AID 624147). Note: potency is the fitted concentration of half-maximal effect. Summed up: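 Screened from lowest to highest concentration, compounds were pinned into TbPYK/substrate mixtures, and ADP (130 uM final) was added. Plates sat at room temperature for 45 min prior to Kinase-Glo Plus detection by luminescence.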
In assay [3] the target is Glucagon-like peptide 1 receptor (Homo sapiens) (UniProt P43220). Briefly: qHTS of GLP-1 Receptor Agonists: LOPAC Validation (AID 624148).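 Note: luminescence from a luciferase reporter switched on by cAMP; 0% is about no effect; higher luminescence signal means agonism.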 Summed up:
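Agonism scored as increased luciferase luminescence driven by cAMP in HEK293 clones carrying GLP-1R. Cells settled 12 hours, received compound for 4-6 hr at 37 deg C, 5% CO2, and were read after 12 min detection reagent at RT.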

A short description of assay [4]: qHTS of Nrf2 Activators: LOPAC Validation (AID 624149). Note: 0% is about no effect. Summed up:
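AREc32_Fluc cells, 1000/well in OPTI-MEM with 5% FBS, grown overnight, then exposed to compounds for 24 hr at 37 deg C, 5% CO2. ARE-driven firefly luciferase read by Steady-Glo luminescence after 30 min at RT.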

Assay [5] can be described thus: HTS Assay for Allosteric Antagonists of the Human D2 Dopamine Receptor: Hit Validation in HTRF (AID 624455). Note: potency is the fitted concentration of half-maximal effect.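 Note: stable D1 dopamine receptor cell line scored for blocking the D1 response.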 Summed up: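 Hit validation in cells stably expressing the D1 dopamine receptor, run in HTRF format. Compounds were tested for their ability to inhibit the D1-mediated response.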
For assay [6], the target named is Peroxisome proliferator-activated receptor alpha (Homo sapiens) (UniProt Q07869). Briefly: qHTS assay for small molecule agonists of the peroxisome proliferator-activated receptor alpha (PPARalpha) signaling pathway (AID 651778). Note: % of control where 0% means no effect. The conditions noted are these: PathHunter PPARalpha complementation, chemiluminescence, 6 h; max response: stronger effect = higher value. Summed up: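 Chemiluminescence from complemented enzyme reported PPARalpha activation in cells after 6 hr of compound treatment at 37 C. The detection reagent was incubated for 60 min at room temperature, and compounds were scored as agonists.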
Sequence of Peroxisome proliferator-activated receptor alpha (Homo sapiens) (Q07869 whole entry, looked up): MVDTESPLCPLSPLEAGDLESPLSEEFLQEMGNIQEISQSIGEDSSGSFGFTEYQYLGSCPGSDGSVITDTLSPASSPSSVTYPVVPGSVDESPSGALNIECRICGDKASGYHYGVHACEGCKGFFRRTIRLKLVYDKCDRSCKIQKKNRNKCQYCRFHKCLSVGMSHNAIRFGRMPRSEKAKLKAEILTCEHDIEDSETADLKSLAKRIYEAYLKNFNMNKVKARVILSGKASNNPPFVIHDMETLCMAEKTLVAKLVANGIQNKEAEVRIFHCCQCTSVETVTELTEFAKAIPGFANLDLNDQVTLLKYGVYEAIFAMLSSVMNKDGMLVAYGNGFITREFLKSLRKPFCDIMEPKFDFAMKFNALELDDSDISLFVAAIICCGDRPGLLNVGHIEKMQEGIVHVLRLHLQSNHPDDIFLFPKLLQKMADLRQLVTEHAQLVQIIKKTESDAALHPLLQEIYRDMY

Unmarked numbers belong to inactive results. Records with an inconclusive call do not appear. The source made the active and inactive calls. Calls come from the whole dose curve; as a rule, active = well fitted curve in the direction sought with a large enough effect; inconclusive = small, poorly fitted or top-dose-only effect, or another doubt; inactive = no such curve, though single readings can be large; an effect the other way counts as inactive or inconclusive.

Sequence of Glucagon-like peptide 1 receptor (Homo sapiens) (P43220 whole entry, looked up): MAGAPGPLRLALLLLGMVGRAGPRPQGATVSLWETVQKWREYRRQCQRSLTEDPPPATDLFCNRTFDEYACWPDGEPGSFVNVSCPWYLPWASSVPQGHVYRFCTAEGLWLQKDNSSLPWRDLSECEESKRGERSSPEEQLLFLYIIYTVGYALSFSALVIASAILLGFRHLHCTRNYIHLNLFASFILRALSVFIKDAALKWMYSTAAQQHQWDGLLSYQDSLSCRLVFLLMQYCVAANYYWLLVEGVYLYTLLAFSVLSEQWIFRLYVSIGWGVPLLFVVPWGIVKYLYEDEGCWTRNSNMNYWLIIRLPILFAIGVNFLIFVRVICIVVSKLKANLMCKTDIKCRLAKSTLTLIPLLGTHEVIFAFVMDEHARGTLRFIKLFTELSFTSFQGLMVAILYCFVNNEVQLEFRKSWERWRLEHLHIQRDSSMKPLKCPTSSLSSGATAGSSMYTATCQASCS

As for `c1ccc2c(c1)CCC[C@H]2Nc1nc2ccccc2[nH]1`, the Potency entry in assay [1], in assay [2], in assay [3], in assay [4] and in assay [5] was “inactive” throughout.
As for `N[C@@H](Cc1ccc(F)cc1)C(=O)O`, the Potency entry in assay [1], in assay [2], in assay [3], in assay [4] and in assay [5] was “inactive” each time.
`O=S(=O)(c1cccc2c(Cl)cccc12)N1CCCNCC1`: the Potency result in assay [1], in assay [2], in assay [3], in assay [4] and in assay [5] was “inactive” throughout.
Consider `CCCCOc1cc(CC2CNC(=O)N2)ccc1OC` (configuration not stated), for which the Potency result in assay [1], in assay [2], in assay [3], in assay [4] and in assay [5] was “inactive” throughout.
Regarding `CCCCCCCCCCC(C)(C)C(=O)Nc1c(OC)cc(OC)cc1OC`, the Potency entry in assay [1], in assay [2], in assay [3], in assay [4] and in assay [5] was “inactive” each time.
As to `S=C(S)N1CCCC1`, the figures for the Potency in assay [1] and in assay [2] were 12.6 µM (active) and 23.9 µM (active), respectively. For the same molecule, the Potency result in assay [3], in assay [4] and in assay [5] was “inactive” each time.
For `Nc1ncnc2c1nc(Br)n2C1OC2COP(=O)(O)O[C@@H]2C1O` (some centres not stated), the Potency entry in assay [1], in assay [2], in assay [3] and in assay [4] was “inactive” each time. The Potency in assay [5] was 11.6 µM (active).
Consider `O[Si](CCCN1CCCCC1)(c1ccc(F)cc1)C1CCCCC1` (configuration not stated), for which the Potency entry in assay [1], in assay [2], in assay [3], in assay [4] and in assay [5] was “inactive” throughout.
`COc1cc(N)c(Cl)cc1C(=O)OCCN1CCCCC1`: the Potency result in assay [1], in assay [2], in assay [3], in assay [4] and in assay [5] was “inactive” each time.
Consider `Nc1nc2[nH]c(=O)cnc2c(=O)[nH]1`, for which the Potency entry in assay [1], in assay [2], in assay [3], in assay [4] and in assay [5] was “inactive” throughout.
For the molecule `CC[C@@H]1Cc2cc(O)ccc2C2=C1c1ccc(O)cc1C[C@H]2CC`, the Potency in assay [1] was 0.794 µM (active). In addition, the Potency result in assay [2], in assay [3] and in assay [4] was “inactive” each time. In addition, in assay [6], the max response was -2.38%.
`CCCCCCC(=O)OC1CC(C)(C)NC(C)(C)C1`: the Potency result in assay [1], in assay [2], in assay [3], in assay [4] and in assay [5] was “inactive” in each case.
Take `O=C(N[C@@H](Cc1ccccc1)C(=O)CCl)OCc1ccccc1`: the Potency result in assay [1], in assay [2], in assay [3], in assay [4] and in assay [5] was “inactive” throughout.
As for `N=C(N)c1ccccc1`, the Potency entry in assay [1], in assay [2], in assay [3], in assay [4] and in assay [5] was “inactive” in each case.
With `COc1ccc(CCn2nnnc2C2(c3ccc(C)cc3)CC2)cc1`, the Potency entry in assay [1], in assay [2], in assay [3], in assay [4] and in assay [5] was “inactive” throughout.
`O=c1onc2n1-c1cc(Br)ccc1OC2`: the Potency entry in assay [1], in assay [2], in assay [3], in assay [4] and in assay [5] was “inactive” in each case.
Regarding `N=C(N)c1ccc(OCCCCCOc2ccc(C(=N)N)cc2)cc1` (tested in a mixture with another compound), the Potency result in assay [1], in assay [2], in assay [3], in assay [4] and in assay [5] was “inactive” in each case.
Consider `[Li+]`, for which the Potency entry in assay [1], in assay [2], in assay [3], in assay [4] and in assay [5] was “inactive” in each case.
On to `CCCCCC[C@@H]([C@@H](C)O)n1cnc2c(N)ncnc21`, for which the Potency result in assay [1], in assay [2], in assay [3], in assay [4] and in assay [5] was “inactive” throughout.
Take `C[C@H]1CC2C3CCC4=CC(=O)C=C[C@]4(C)[C@@]3(Cl)[C@@H](O)C[C@]2(C)[C@@]1(O)C(=O)CO` (some centres not stated): the Potency entry in assay [1], in assay [2], in assay [3], in assay [4] and in assay [5] was “inactive” throughout.
For `Cc1ccccc1/C=C/C1=NCCN1`, the Potency result in assay [1], in assay [2], in assay [3] and in assay [5] was “inactive” throughout.
On to `Oc1ccc(/C=C/c2ccc(/C=C/c3ccc(O)cc3)c(Br)c2)cc1`, for which, in assay [1], the Potency is 7.08 µM (active). Also, the Potency result in assay [2], in assay [3], in assay [4] and in assay [5] was “inactive” in each case.
For `CCN(c1nc(N)c(C(=O)N=C(N)N)nc1Cl)C(C)C`, the Potency entry in assay [1], in assay [2], in assay [3], in assay [4] and in assay [5] was “inactive” in each case.
In the case of `COc1cc(/C=C(\C#N)C(=O)Nc2nnc(C(F)(F)F)s2)ccc1OCc1ccc(C(F)(F)F)cc1C(F)(F)F`, the Potency result in assay [1], in assay [2], in assay [3], in assay [4] and in assay [5] was “inactive” throughout.
Take `C=C1C[C@@]23CC[C@H]4[C@@](C)(CCC[C@@]4(C)C(=O)O)[C@@H]2CC[C@]1(O)C3`: the Potency entry in assay [1], in assay [2], in assay [3], in assay [4] and in assay [5] was “inactive” each time.
As for `O=c1[nH]c(=S)[nH]c(-c2ccccc2)c1Cc1c(O)ccc2ccccc12`, the Potency in assay [1] is 8.91 µM (active). The Potency result in assay [2], in assay [3], in assay [4] and in assay [5] was “inactive” each time.
For the molecule `Nc1ncnc2c1c(-c1ccc(Oc3ccccc3)cc1)cn2C1CCCC1`, the Potency entry in assay [2], in assay [3], in assay [4] and in assay [5] was “inactive” in each case.
Regarding `Cc1cccc(C)c1OCC(N)C(C)C` (configuration not stated), the Potency entry in assay [2], in assay [3], in assay [4] and in assay [5] was “inactive” each time.
